# RecA splice inh: inhibitors of M. tuberculosis RecA intein splicing | cell-free RecA intein splicing, fluorescence | inhibition, % (test concentration not listed) | actives 0.75% (n = 290,000) | AID 2221; in the data active = inhibition above about 30%;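 also: 0% = vehicle wells and 100% = reference inhibitor control wells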
# Mtb betalactam: beta-lactam sensitization of Mtb H37Rv; M. tuberculosis H37Rv growth with meropenem, percent inhibition; inhibition, % at 25 µM; actives 0.27% (n = 330,000); call rule not given here;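 also: growth measured after seven days incubation then overnight dye step; 0% = bacteria only wells and 100% = bacteria with antibiotic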
# Rv3671c protease: inhibitors of M. tuberculosis serine protease Rv3671c; P9WHR9; inhibition, % at 5.96 µM; actives 0.048% (n = 320,000); in the data active = inhibition above about 38%;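 also: extracellular domain of Rv3671c used as enzyme; 0% = enzyme with DMSO and 100% = no enzyme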
# Target sequence (P9WHR9 whole entry, looked up, the tested form may be a part): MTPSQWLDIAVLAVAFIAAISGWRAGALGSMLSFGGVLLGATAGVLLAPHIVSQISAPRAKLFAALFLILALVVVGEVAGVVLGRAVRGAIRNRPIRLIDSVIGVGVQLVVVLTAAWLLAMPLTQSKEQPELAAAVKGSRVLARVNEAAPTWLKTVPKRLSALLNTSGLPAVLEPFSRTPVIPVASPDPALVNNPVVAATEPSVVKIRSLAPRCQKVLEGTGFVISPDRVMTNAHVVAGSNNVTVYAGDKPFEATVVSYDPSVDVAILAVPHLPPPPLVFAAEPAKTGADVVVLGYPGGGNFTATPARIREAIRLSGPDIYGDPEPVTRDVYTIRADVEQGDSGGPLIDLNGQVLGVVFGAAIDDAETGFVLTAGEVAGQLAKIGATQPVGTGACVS
# Mtb FBA inh: inhibitors of M. tuberculosis fructose-bisphosphate aldolase. purified M. tuberculosis FBA, fluorescence read-out. inhibition, % at 1 µM. P9WQA3. actives 2.3% (n = 360,000); in the data active = inhibition above about 27%;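 also: 0% = vehicle and 100% = reference inhibitor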
# Mtb UGM inh: Mtb UDP-galactopyranose mutase inhibition. AID 504406. inhibition, % at 10 µM. actives 0.06% (n = 320,000). P9WIQ1. purified UGM, fluorescence polarization probe displacement; in the data active = inhibition above about 10%, passing the limit was not always enough
# GDH-TPI counter: inhibits GDH-TPI coupling enzymes, artifact for Mtb FBA screen; GDH-TPI coupled enzyme counterscreen, NADH absorbance; inhibition, % at 4.8 µM; actives 1.2% (n = 360,000); AID 588335; in the data active = inhibition above about 30%;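 also: 0% = DMSO wells and 100% = wells lacking the enzyme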
# An asterisk follows results filed as active; i = inactive; x = no result shown; + = active, no number. Sampled rows, rich in hits. Any-hit rate of the full collection: about 4%.
SMILES,RecA splice inh,Mtb betalactam,Rv3671c protease,Mtb FBA inh,Mtb UGM inh,GDH-TPI counter
CCn1c(NCCO)nc2c(c1=O)C(C)(CC)Cc1ccccc1-2 (stereo unspecified),-3,-4,5,159*,0,19
O=C1NCCc2c1[nH]c1ccccc21,1,-3,1,27*,1,-4
COc1ccc(/C=N/NC(=O)c2cc3c(OC)ccc(OC)c3[nH]2)cc1O,-1,6,19,-3,-1,43*
COc1ccc(NC(=O)CCC(=O)c2ccc(Cl)cc2)cn1,x,-5,-2,0,0,-4
COC(=O)C12CCc3c(ccc4cc(OC)ccc34)C1=CC(=O)C2 (stereo unspecified),x,x,x,+,x,45*
Cc1nc2c(c3c1[nH]c1ccccc13)C(O)CC(C)(C)C2 (stereo unspecified),-57,0,-10,120*,0,7
COc1ccc(C(C)=O)c(OCC(=O)NCCC2=CCCCC2)c1,x,x,x,3,x,18
CCCNC(=S)Nc1cc2oc3ccccc3c2cc1OC,8,5,-2,4,1,12
O=C(Nc1cccc(C(=O)O)c1)/C(=C\C=C\c1ccccc1)NC(=O)c1ccccc1,-5,4,0,-7,1,33*
CCN1CCN(c2ccc(S(=O)(=O)N3CCCCC3)cc2NC(=O)CC(NC(C)=O)c2ccccc2)CC1 (stereo unspecified),10,-2,1,4,-1,0
CCOC(=O)c1c(N)n(Cc2ccc(OC)cc2)c2nc3ccccc3nc12,-38,x,x,x,x,x
COc1cc(/C=C2/CC/C(=C/c3ccc(O)c(OC)c3)C2=O)ccc1O,2,58,-31,-9,-1,39*
COc1ccc(S(=O)(=O)Nc2cccc3c2O[C@H](CN(C)C(=O)Nc2ccccc2)[C@@H](C)CN([C@H](C)CO)C3=O)cc1,x,-1,3,-2,x,9
CN(C)c1ccc(/C=[N+](\[O-])C2N(c3ccccc3)C(=S)SC2(C)C)cc1 (stereo unspecified),0,1,-6,-3,2,33*
CC(SCc1cc(=O)n2c([nH]c3ccccc32)c1C#N)C(=O)O (stereo unspecified),-9,-4,3,21,1,-3
CCC(=O)Nc1ccccc1C(=O)OCC(=O)Nc1ccc(S(N)(=O)=O)cc1,5,-1,-7,1,-2,-5
O=C(CC[C@H]1O[C@@H](n2ccc(=O)[nH]c2=O)[C@H](O)[C@@H]1O)NCC1CCCO1 (stereo partly specified),x,x,x,0,x,x
O=C(c1ccc2nsnc2c1)N1CCN(c2ccc([N+](=O)[O-])cc2)CC1,0,-10,4,-6,0,16
Cc1ccc(C(=O)Nc2ccc3c(c2)C(=O)NC3=O)cc1,-2,-4,-94,16,1,3
C/C=C(/C)C(=O)OC1c2c(ccc3ccc(=O)oc23)OC(C)(C)C1OC(C)=O (stereo unspecified),3,-5,-2,15,0,14
CCCCc1c(C)c(C#N)c2nc3ccccc3n2c1NCCN(C)C,-68,x,x,7,x,4
CCCn1c(=N)c(C(=O)NCC2CCCO2)cc2c(=O)n3cccc(C)c3nc21 (stereo unspecified),i,-4,-7,+,1,15
CCC(C(=O)Nc1cccc(C(=O)O)c1C)c1ccccc1 (stereo unspecified),0,-3,-4,143*,-1,8
COc1cc(OC)cc(-c2c(C#Cc3ccsc3)c3cc(-c4ccc5[nH]ccc5c4)ccc3n2C)c1,x,-1,-3,12,2,44*
N#Cc1c(N)c(C#N)c(-c2ccc3c(c2)OCO3)c2c1CCCC2,3,-3,6,7,-3,41*
SMILES,RecA splice inh,Mtb betalactam,Rv3671c protease,Mtb FBA inh,Mtb UGM inh,GDH-TPI counter
CN(C)CCCNS(=O)(=O)c1ccc(N2CCC(c3ccc(Cl)cc3)=N2)cc1,-396,-10,8,x,2,x
CCOc1cc(/C=N/n2cnnc2)ccc1O,2,-6,-6,3,1,34*
CC(C)CNC(=O)CSc1nc2scc(-c3ccccc3)c2c(=O)[nH]1,3,-7,-6,0,0,-8
COc1cccc(/C=N/NC(=O)c2cc3c(OC)cccc3[nH]2)c1OC,-1,-2,-7,2,0,25
COC(=O)c1c2[n+](cc3cc(OC)c(OC)cc13)CCc1cc(OC)c(OC)cc1-2,-5,0,10,0,6,43*
CCOC(=O)C1CCN(C(=O)c2cc3c(=O)n4ccccc4nc3s2)CC1,-31,-7,-1,159*,-1,14
COc1cc(/C=N/NC(=S)NC2CC3CC2C2C=CCC32)ccc1O (stereo unspecified),11,92,-28,1,1,37*
CCc1nc(-c2ccc(-c3ccc(OC)cc3)nc2OC)no1,-2,81,-8,152*,-4,6
Cc1ccc(-c2cc(C(=O)NCc3ccco3)c3ccccc3n2)o1,-16,-3,-15,2,0,-1
CC1(C)CC(=O)c2sc(NC(=O)CN3C(=O)CCC3=O)nc2C1,1,2,16,3,3,32*
CCCCNC(=O)CCC(=O)Nc1ccc2nc(N3CCC(C)CC3)cc(C)c2c1,0,7,-12,68*,-1,9
O=C(c1ccc(O)cc1)c1ccc(O)cc1O,0,-2,-3,1,3,35*
CC(C)(C)c1ccc(C(=O)Cn2cnnc2C#N)cc1,34*,19,-12,1,0,4
CC(NC(=O)c1cccnc1Sc1ccccc1)c1ccc(S(N)(=O)=O)cc1 (stereo unspecified),1,-3,0,-2,0,-5
CCN(CC)c1ccc(-c2nnc(SCC(=O)N(CCOC)c3c(N)n(CC(C)C)c(=O)[nH]c3=O)o2)cc1,1,-5,-3,-2,x,47*
CCOC(=O)c1sc2nc(C)nc(Nc3ccccc3)c2c1C,0,6,8,2,-1,-1
COc1ccc(NC(=O)/C=C/c2cc(OC)c(OC)c(OC)c2)cn1,-2,-7,-5,4,2,4
COc1ccc2o/c(=N\O)c(C(=O)Nc3ccc(C)cc3)cc2c1,-1,x,x,3,x,0
CCCCNS(=O)(=O)c1ccc2nc(-c3cccnc3)cc(C(=O)NCCOC)c2c1,0,-2,-8,1,-2,32*
COc1ccccc1CNS(=O)(=O)c1ccc2c(c1)N(C(C)=O)CCO2,1,1,-5,1,-1,-4
O=C(O)c1cccc(-c2ccc(/C=N/NC(=O)c3cccnc3)o2)c1,-5,6,-2,23,6,57*
Cc1cccc(-c2cccc3nccn23)c1,x,x,x,+,x,8
Cc1c(C(=O)N/N=C/c2ccccc2)sc(=S)n1C,1,-5,-5,-2,0,23
OC(c1ccccc1)c1nc2ccccc2[nH]1 (stereo unspecified),-3,-1,-1,0,0,-1
CC(=O)Nc1cccc(-c2nc3ccc(NC(C)=O)cc3s2)c1,-2,-5,-19,+,-2,21
